Experimental findings from PubChem BioAssay (NCI) are described below.

Some test systems named below: DU-145 prostate; K-562 leukemia; MALME-3M melanoma; MDA-MB-231 breast; RXF 393 renal; SF-268 CNS; SF-295 CNS; SF-539 CNS; UACC-257 melanoma; M14 melanoma.
What all share (test): NCI-60 one-dose screen, 48 h (100 = growth as untreated, 0 = no growth, -100 = all killed)
Holding throughout (conditions): 10 µM unless noted

Each structure is given as a SMILES string. This is part of a sample that, as a whole, favours compounds with a hit. Of some 83,000 tested, about 20% had one in any assay.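 Interpretation: 100, growth as untreated; towards 0, rising growth inhibition; 0, no net growth; 0 to -100, cell death. Compounds scoring below 10 were considered active.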 Values without a mark were called inactive. Activity calls are given as the source filed them.

Take `O=C(O)C1CCCN1C(=O)OCc1ccccc1` (stereo not given): the growth with DU-145 prostate is 118%; in the assay with K-562 leukemia it was 99.1%; in the assay on MALME-3M melanoma, 108%; with MDA-MB-231 breast it was 128%; with RXF 393 renal, 139%; with SF-268 CNS it was 107%. The growth with SF-295 CNS was 107%; in the assay on SF-539 CNS, 107%; with UACC-257 melanoma, 105%; in the assay on M14 melanoma it was 99.1%.

For the molecule `Cc1ccc(S(=O)(=O)Oc2ccc3sc4c(CO)ccc(NCCN(C)C)c4c(=O)c3c2)cc1`, the growth was -97.6% [100 µM] (active) in the assay on DU-145 prostate; -61.4% [100 µM] (active) in the assay with K-562 leukemia; -89.5% [100 µM] (active) in the assay on MALME-3M melanoma; -90.7% [100 µM] (active) with MDA-MB-231 breast; -57.5% [100 µM] (active) in the assay on RXF 393 renal; -61.3% [100 µM] (active) in the assay with SF-268 CNS. The growth in the assay on SF-295 CNS was -78.7% [100 µM] (active); in the assay with SF-539 CNS, -93.1% [100 µM] (active); in the assay on UACC-257 melanoma it was -82% [100 µM] (active); with M14 melanoma, -96.5% [100 µM] (active).

On to `COC1OC(CO)C(OC)C(O)C1O` (stereo not given), for which the growth is 105% in the assay on DU-145 prostate; 102% in the assay on K-562 leukemia; 111% in the assay with MALME-3M melanoma; 111% in the assay on MDA-MB-231 breast; 99.4% in the assay on RXF 393 renal; 95.7% with SF-268 CNS. Further, the growth with SF-295 CNS is 96.7%; with SF-539 CNS, 99%; in the assay with UACC-257 melanoma, 106%; with M14 melanoma it was 103%.

`CCOC(=O)C1(N)CCCCC1`: the growth with DU-145 prostate was 112%; in the assay with K-562 leukemia, 116%; in the assay on MALME-3M melanoma it was 100%; with MDA-MB-231 breast it was 102%; in the assay on RXF 393 renal, 121%; in the assay with SF-268 CNS it was 102%. Also, the growth is 95.4% in the assay on SF-295 CNS, 96.9% with SF-539 CNS, 107% in the assay with UACC-257 melanoma and 93.8% with M14 melanoma.

Turning to `CC(=O)N(C(C)=O)c1ccc(C)cc1`, the growth in the assay on DU-145 prostate was 107%; with K-562 leukemia, 99.1%; in the assay on MALME-3M melanoma it was 97.2%; in the assay on MDA-MB-231 breast it was 102%; with RXF 393 renal, 104%; in the assay with SF-268 CNS, 96.9%. Moreover, the growth in the assay with SF-295 CNS was 93.5%; in the assay with SF-539 CNS, 98%; with UACC-257 melanoma, 110%; with M14 melanoma, 114%.

Regarding `CCCCOC(=O)c1ccc(NC(=O)CCl)cc1`, the growth with DU-145 prostate was 78.3%; in the assay with K-562 leukemia it was 5.65% (active); with MALME-3M melanoma, -67.5% (active); with MDA-MB-231 breast it was 7.83% (active); in the assay on RXF 393 renal, 89.5%; in the assay with SF-268 CNS it was 35.7%. The growth in the assay on SF-295 CNS was 90%; in the assay with SF-539 CNS, 69.9%; in the assay with UACC-257 melanoma, 75.5%; in the assay with M14 melanoma, 51.2%.

`NNC(=O)c1ccccc1N`: the growth is 120% in the assay on DU-145 prostate; 118% in the assay with K-562 leukemia; 110% in the assay with MALME-3M melanoma; 113% in the assay on MDA-MB-231 breast; 40.6% with RXF 393 renal; 114% in the assay on SF-268 CNS. Besides, the growth in the assay with SF-295 CNS is 110%; with SF-539 CNS, 112%; in the assay on UACC-257 melanoma it was 93.9%; in the assay with M14 melanoma, 106%.

As for `CCCC(OC(C)=O)c1ccc2c(c1)OCO2` (stereo not given), the growth in the assay with DU-145 prostate is 104%; in the assay on K-562 leukemia, 99%; in the assay with MALME-3M melanoma it was 91.9%; with MDA-MB-231 breast it was 113%; in the assay with RXF 393 renal, 104%; in the assay with SF-268 CNS, 102%. The growth was 105% with SF-295 CNS, 105% with SF-539 CNS, 94.9% in the assay with UACC-257 melanoma and 102% in the assay with M14 melanoma.

Regarding `COc1ccc(C)cc1NC(=O)SC(C)C`, the growth was 103% [100 µM] in the assay with DU-145 prostate; 92.5% [100 µM] with K-562 leukemia; 98.8% [100 µM] with MALME-3M melanoma; 92.1% [100 µM] with MDA-MB-231 breast; 102% [100 µM] in the assay on RXF 393 renal; 97.3% [100 µM] with SF-268 CNS. For the same molecule, the growth in the assay on SF-295 CNS was 105% [100 µM]; with SF-539 CNS, 97.6% [100 µM]; in the assay on UACC-257 melanoma, 98.8% [100 µM]; with M14 melanoma, 110% [100 µM].

Regarding `CC(C)N(C(=O)c1ccccc1)C(C)C`, the growth was 117% in the assay with DU-145 prostate; 103% in the assay on K-562 leukemia; 114% with MALME-3M melanoma; 119% in the assay on MDA-MB-231 breast; 106% in the assay on RXF 393 renal; 105% with SF-268 CNS. The growth was 105% in the assay on SF-295 CNS, 98.3% in the assay on SF-539 CNS, 104% with UACC-257 melanoma and 97% in the assay on M14 melanoma.

In the case of `CN(C)Cc1ccccn1`, the growth with DU-145 prostate was 120%; with K-562 leukemia, 107%; in the assay with MALME-3M melanoma, 98.7%; in the assay with MDA-MB-231 breast, 98.8%; with RXF 393 renal, 99.5%; in the assay with SF-268 CNS, 111%. The growth in the assay on SF-295 CNS is 101%; with SF-539 CNS, 92.1%; in the assay with UACC-257 melanoma it was 99%; in the assay on M14 melanoma it was 97.9%.

For `C=CCN1CCCC1=O`, the growth in the assay on DU-145 prostate is 114%; with K-562 leukemia, 86.7%; with MALME-3M melanoma, 96.9%; in the assay with MDA-MB-231 breast, 94.7%; in the assay with RXF 393 renal, 128%; with SF-268 CNS, 108%. In addition, the growth in the assay with SF-295 CNS was 98.3%; in the assay on SF-539 CNS, 93%; in the assay on UACC-257 melanoma, 119%; in the assay with M14 melanoma it was 98.8%.

Regarding `CCC12OC(COc3ccccc3)CN1CCN2c1ccccc1` (stereo not given), the growth in the assay on DU-145 prostate is 106% [100 µM]; in the assay on K-562 leukemia, 93.1% [100 µM]; with MALME-3M melanoma, 98.4% [100 µM]; in the assay on MDA-MB-231 breast it was 88.8% [100 µM]; in the assay on RXF 393 renal, 99.9% [100 µM]; with SF-268 CNS, 92.2% [100 µM]. In addition, the growth in the assay on SF-295 CNS was 105% [100 µM]; in the assay on SF-539 CNS it was 95.9% [100 µM]; in the assay on UACC-257 melanoma it was 95.8% [100 µM]; with M14 melanoma it was 103% [100 µM].

For `Nc1cc(F)ccc1[N+](=O)[O-]`, the growth in the assay on DU-145 prostate is 117%; in the assay on K-562 leukemia, 114%; in the assay on MALME-3M melanoma, 108%; in the assay on MDA-MB-231 breast, 105%; in the assay with RXF 393 renal, 94.3%; in the assay on SF-268 CNS, 111%. In addition, the growth in the assay with SF-295 CNS was 108%; with SF-539 CNS, 101%; in the assay on UACC-257 melanoma, 118%; with M14 melanoma, 94.4%.

In the case of `O=C(O)c1ccc(OCc2ccccc2)cc1`, the growth was 109% with DU-145 prostate; 108% in the assay on K-562 leukemia; 102% with MALME-3M melanoma; 92.7% in the assay with MDA-MB-231 breast; 112% with RXF 393 renal; 106% in the assay on SF-268 CNS. In addition, the growth in the assay on SF-295 CNS is 96.2%; in the assay on SF-539 CNS, 97.5%; with UACC-257 melanoma, 89.9%; in the assay with M14 melanoma it was 103%.
